# Measurements published in PubChem BioAssay.
# Values joined by “and” are separate entries in the source; they are usually repeats but may differ in a detail not shown here. Equal entries are not always repeated. Inconclusive results are not listed. For part of these data: Entries with a potency or affinity are not part of this list. Active and inactive are the calls of the source. Unless noted, the rule behind the calls is not given here.
# What was measured:
# [1] = target: ATP-dependent translocase ABCB1 (Homo sapiens) (UniProt P08183); experiment: P-glycoprotein substrate transport blockade – cell-based (AID 377; in the data active = fluorescence slope change above about 50%); settings: MDR1-expressing cells, fluorescent substrate accumulation slope; stronger effect = higher value; concentration not given here
# Chain of ATP-dependent translocase ABCB1 (Homo sapiens) (P08183 whole entry, looked up): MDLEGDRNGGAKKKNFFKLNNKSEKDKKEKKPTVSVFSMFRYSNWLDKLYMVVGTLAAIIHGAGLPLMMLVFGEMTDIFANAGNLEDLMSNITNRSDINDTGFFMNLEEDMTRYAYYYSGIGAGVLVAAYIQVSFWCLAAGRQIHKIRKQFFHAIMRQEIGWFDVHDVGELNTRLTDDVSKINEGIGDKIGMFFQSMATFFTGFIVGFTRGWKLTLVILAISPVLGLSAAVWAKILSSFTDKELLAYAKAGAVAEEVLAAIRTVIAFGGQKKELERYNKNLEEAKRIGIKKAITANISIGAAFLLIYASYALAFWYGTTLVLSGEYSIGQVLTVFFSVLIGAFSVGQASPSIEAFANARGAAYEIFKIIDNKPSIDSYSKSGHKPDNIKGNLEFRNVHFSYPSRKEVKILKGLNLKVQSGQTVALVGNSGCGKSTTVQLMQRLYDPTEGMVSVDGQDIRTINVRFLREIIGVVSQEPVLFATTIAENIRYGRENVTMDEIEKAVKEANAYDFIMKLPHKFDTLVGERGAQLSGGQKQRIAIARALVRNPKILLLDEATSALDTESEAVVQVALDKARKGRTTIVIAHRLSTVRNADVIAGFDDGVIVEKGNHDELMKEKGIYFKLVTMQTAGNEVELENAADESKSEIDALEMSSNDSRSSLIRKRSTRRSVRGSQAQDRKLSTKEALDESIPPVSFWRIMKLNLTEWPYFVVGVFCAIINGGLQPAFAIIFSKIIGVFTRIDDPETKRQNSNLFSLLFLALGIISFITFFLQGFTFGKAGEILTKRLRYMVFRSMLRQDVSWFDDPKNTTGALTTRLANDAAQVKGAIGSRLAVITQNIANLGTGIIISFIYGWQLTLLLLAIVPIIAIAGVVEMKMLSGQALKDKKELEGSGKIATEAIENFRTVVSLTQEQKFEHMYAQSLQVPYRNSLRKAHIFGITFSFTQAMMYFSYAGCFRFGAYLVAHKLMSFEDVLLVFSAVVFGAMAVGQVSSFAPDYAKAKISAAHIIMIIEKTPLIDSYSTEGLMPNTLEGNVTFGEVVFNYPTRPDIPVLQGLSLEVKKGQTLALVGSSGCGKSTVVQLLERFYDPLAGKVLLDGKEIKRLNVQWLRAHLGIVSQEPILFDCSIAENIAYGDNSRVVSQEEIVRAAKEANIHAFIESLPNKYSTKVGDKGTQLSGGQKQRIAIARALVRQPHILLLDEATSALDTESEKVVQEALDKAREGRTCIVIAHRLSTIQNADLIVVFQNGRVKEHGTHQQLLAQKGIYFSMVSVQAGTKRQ
# [2] = blockers of polyQ-driven CASP3 activation – cell-based (AID 1583); settings: polyglutamine-induced caspase-3 activation, cell assay; stronger effect = higher value;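 tested at 10 µM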
# [3] = yeast 75Q aggregation reduction – 75Q-TubU reporter (AID 1593); settings: Yeast 75Q polyglutamine aggregation reporter
# [4] = restoration of touch response, mutant HTT neurons – whole organism, C. elegans mechanosensory neurons, N-terminal huntingtin (AID 1599); settings: C. elegans polyQ-huntingtin mechanosensory neurons, stronger effect = higher value
# [5] = blockers of cytochrome c efflux from mitochondria – biochemical, purified mitochondria (AID 1603); settings: stronger effect = lower value;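 note: mouse liver mitochondria challenged with calcium chloride; signal normalized to the plate average as 100%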
# [6] = polyglutamine aggregate formation blockers (AID 1604); settings: polyglutamine-induced protein aggregation inhibition assay; stronger effect = higher value; tested at 2.5 µM
# [7] = glutamate transport activators, MN-1 cells, MN-1 cell line (AID 1612); settings: MN-1 motor neuron cells, stronger effect = higher value;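 note: tested at 1 µM final; 0% = mean of DMSO vehicle wells on each plate; positive means more glutamate uptake than control and negative means less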
# [8] = GFP-Q80 aggregate reduction, neuronal-like cells, cell-based, NGF-treated PC12, GFPQ80 (AID 1614); settings: PC12 NGF-treated GFP-polyQ80 inclusion reduction;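 note: lower means fewer inclusions and 0 means no inclusions at all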
# [9] = 75Q-TubH aggregate inhibition, S. cerevisiae, yeast (AID 1616); settings: S. cerevisiae 75Q-TubH polyglutamine aggregation suppression; stronger effect = higher value
# [10] = compounds altering viability of human ES cells (AID 493140); settings: human embryonic stem cell survival screen; stronger effect = higher value;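 note: cells exposed to compounds for four days before counting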
# [11] = P. berghei load reduction in hepatocytes – cell-based, HepG2, luciferase luminescence, HepG2 viability, primary screen (AID 624349; in the data active = parasite load remaining mostly below about 12%, no sharp cut-off; inactive = mostly above about 10%;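 note: 100% = mean of DMSO negative control wells on the same plate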); settings: P. berghei liver stage in HepG2, luciferase luminescence, concentration not given here; parasite load remaining: stronger effect = lower value; viability: measured here: HepG2 viability without parasites
# [12] = target: 6-phosphogluconate dehydrogenase, decarboxylating (Homo sapiens) (UniProt P52209); experiment: inhibition of human phosphogluconate dehydrogenase – biochemical, recombinant enzyme, NADPH absorbance, primary screen (AID 1159550;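 active = at least 20% inhibition of 6-phosphogluconate dehydrogenase activity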); settings: recombinant 6PGD, NADPH absorbance 341 nm; at 10 µM; stronger effect = higher value
# Chain of 6-phosphogluconate dehydrogenase, decarboxylating (Homo sapiens) (P52209 whole entry, looked up): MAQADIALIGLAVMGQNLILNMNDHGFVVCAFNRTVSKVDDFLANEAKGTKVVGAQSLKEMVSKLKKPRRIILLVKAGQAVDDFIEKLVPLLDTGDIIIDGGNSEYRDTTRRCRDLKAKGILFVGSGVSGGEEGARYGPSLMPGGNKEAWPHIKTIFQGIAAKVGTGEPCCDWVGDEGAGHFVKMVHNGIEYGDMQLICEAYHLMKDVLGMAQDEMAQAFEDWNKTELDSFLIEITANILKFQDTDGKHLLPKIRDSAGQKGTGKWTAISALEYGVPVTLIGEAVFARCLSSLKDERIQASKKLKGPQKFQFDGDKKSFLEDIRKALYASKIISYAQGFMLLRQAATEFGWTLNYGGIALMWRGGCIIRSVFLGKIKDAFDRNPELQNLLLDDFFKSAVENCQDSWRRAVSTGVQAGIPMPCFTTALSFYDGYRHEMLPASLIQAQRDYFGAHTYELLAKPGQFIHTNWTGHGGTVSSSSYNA
# [13] = EMT-state selective cytotoxicity in co-culture – imaging, PC-3E GFP, TEM4-18 mCherry, primary screen (AID 1345086;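 active = compounds killing one labelled cell type while sparing the other, by normalised counts and ratio limits, not self-fluorescent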;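 for all read-outs here: cells exposed to compound for 72 h before imaging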;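 for red/green cell ratio (normalised): normalised mesenchymal count divided by normalised epithelial count so high means epithelial killing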); settings: PC-3E GFP / TEM4-18 mCherry co-culture, imaging cell counts, at 1 µM; for red/green cell ratio (normalised): actives lie on both sides
# [14] = test system: Aerobactin synthetase IucA (Klebsiella pneumoniae hvKP1); experiment: IucA enzyme inhibition, primary screen, biochemical, Spectrum library (AID 1346200); settings: malachite green pyrophosphate, A620, at 8 µM, stronger effect = lower value;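 note: 100% = wells without compound and 0% = wells lacking enzyme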
# [15] = viability loss with induced miR-34 in A549 – imaging, A549 dox-inducible miR-34, nuclei and caspase counts, primary screen (AID 1347080;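 active = compounds whose cell count with miR-34 switched on is under 0.7 times the count with it off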); settings: A549 miR-34 inducible, Hoechst nuclei count, 48 h
# [16] = target: NAD(+) hydrolase SARM1 (Homo sapiens) (UniProt Q6SZW1); experiment: blocking NAD cleavage by SARM1 SAM-TIR – cell lysate, NAD-Glo luminescence (AID 1508614;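 active = compound whose remaining NAD level is above about 45 nM, limit read from the data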;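 note: higher remaining NAD means stronger inhibition of SARM1 NADase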); settings: SAM-TIR HEK293T lysate NADase, at 1 µM, stronger effect = higher value
# Chain of NAD(+) hydrolase SARM1 (Homo sapiens) (Q6SZW1 whole entry, looked up, the tested form may be a part): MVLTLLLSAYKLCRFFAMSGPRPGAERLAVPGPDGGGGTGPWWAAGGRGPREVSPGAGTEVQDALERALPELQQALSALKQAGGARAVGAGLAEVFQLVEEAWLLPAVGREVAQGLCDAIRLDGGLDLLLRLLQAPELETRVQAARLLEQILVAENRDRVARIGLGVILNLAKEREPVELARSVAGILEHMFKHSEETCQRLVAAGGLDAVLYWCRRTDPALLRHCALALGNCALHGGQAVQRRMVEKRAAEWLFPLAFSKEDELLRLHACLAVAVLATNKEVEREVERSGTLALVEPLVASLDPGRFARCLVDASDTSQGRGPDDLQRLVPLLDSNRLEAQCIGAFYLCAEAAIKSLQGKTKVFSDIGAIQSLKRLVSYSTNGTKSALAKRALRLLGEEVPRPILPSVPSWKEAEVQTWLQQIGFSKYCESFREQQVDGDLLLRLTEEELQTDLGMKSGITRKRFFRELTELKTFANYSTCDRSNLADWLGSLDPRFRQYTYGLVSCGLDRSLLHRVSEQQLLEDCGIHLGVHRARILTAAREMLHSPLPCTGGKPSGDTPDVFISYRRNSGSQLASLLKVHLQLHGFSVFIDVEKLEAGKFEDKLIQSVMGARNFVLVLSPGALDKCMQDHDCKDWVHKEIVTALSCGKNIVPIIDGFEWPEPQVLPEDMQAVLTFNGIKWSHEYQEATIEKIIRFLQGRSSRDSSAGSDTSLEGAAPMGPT
# [17] = target: Mitogen-activated protein kinase 7 (Homo sapiens) (UniProt Q13164); experiment: Gal4-ERK5 driven luciferase induction – cell-based, HTS, primary screen (AID 1508626;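 active = luciferase signal above three times the same-plate solvent-only control wells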;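 note: luciferase driven by Gal4-ERK5 fusion binding five Gal4 sites before minimal TATA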); settings: HeLa Gal4-ERK5 transactivation, 18 h, at 5 µM, stronger effect = higher value
# Chain of Mitogen-activated protein kinase 7 (Homo sapiens) (Q13164 whole entry, looked up, the tested form may be a part): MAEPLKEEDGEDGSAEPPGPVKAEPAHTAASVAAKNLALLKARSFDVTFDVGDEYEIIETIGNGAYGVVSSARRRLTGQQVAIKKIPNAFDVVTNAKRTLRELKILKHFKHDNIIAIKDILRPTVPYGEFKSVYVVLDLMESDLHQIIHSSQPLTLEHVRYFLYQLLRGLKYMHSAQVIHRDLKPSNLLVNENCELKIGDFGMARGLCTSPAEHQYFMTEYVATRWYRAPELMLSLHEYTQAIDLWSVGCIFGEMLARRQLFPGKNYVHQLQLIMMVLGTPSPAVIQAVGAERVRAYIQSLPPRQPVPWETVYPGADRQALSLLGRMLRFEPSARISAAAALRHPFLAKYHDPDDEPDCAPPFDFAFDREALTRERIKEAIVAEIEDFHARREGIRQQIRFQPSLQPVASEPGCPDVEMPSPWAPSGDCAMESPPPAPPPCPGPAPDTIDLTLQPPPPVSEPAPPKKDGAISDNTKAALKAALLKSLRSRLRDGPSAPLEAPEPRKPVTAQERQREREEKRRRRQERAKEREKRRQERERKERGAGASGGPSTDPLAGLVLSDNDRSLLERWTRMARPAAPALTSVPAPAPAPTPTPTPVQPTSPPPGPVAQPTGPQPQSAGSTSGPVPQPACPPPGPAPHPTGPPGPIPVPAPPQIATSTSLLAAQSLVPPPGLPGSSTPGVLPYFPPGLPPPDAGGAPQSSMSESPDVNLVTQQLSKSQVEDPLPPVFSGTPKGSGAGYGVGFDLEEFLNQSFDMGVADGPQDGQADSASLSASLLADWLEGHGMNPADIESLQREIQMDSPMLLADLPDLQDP
# [18] = MELAS cybrid and Rieske KO viability enhancers – cell-based, MELAS cybrids, Rieske KO mouse fibroblasts, CellTiter-Glo, primary screen (AID 1508586;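 active = mean z-score across replicates of 1.96 or higher in either the MELAS or the Rieske mutant cell line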;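 note: z relative to plate mean and SD of compound and empty wells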); settings: low glucose
# [19] = measured here: epithelial PC-3E GFP cell survival
# [20] = measured here: mesenchymal TEM4-18 mCherry cell survival
# [21] = measured here: relative caspase fold change +Dox/-Dox
# [22] = measured here: total cells with miR-34 induction, stronger effect = lower value
# [23] = measured here: total cells without miR-34 induction
# [24] = MELAS cybrid survival, CellTiter-Glo 48 h, stronger effect = higher value
# [25] = Rieske KO mouse fibroblast survival, CellTiter-Glo 72 h
structure (smiles),measurement,setting,value
CN1CCc2cc3c(cc2C1O)OCO3 (stereo not given),fluorescence slope change,[1],10.4% (inactive)
same,inhibition,[2],-17.4%
same,score,[3],1.48
same,rescue above control,[4],11.7
same,cytochrome c release ratio,[5],0.81
same,inhibition of aggregation,[6],65.5%
same,glutamate uptake change,[7],6.97%
same,inclusion score,[8],2
same,aggregation suppression score,[9],1.11
same,survival,[10],16.8 (inactive)
same,parasite load remaining,[11],109% (inactive) and 58% (inactive)
same,viability,[11],90% and 91.8%
same,inhibition,[12],0.261% (inactive)
same,red/green cell ratio (normalised),[13],1.09 (inactive)
same,normalised cell number,[13]; [19],0.97
same,normalised cell number,[13]; [20],1.06
same,activity remaining,[14],118% (inactive)
same,fold change,[15]; stronger effect = lower value,0.923 (inactive)
same,fold change,[15]; [21],1.43
same,cell count,[15]; [22],11700
same,cell count,[15]; [23],12700
same,remaining NAD,[16],10 nM (inactive)
same,luciferase signal,[17],52 AU (inactive)
CN(C)[C@@H]1C(=O)C(C(N)=O)=C(O)[C@@]2(O)C(=O)C3=C(O)c4c(O)ccc(Cl)c4[C@@](C)(O)[C@H]3C[C@@H]12,inhibition,[2],15.6%
same,score,[3],0.9
same,rescue above control,[4],0
same,cytochrome c release ratio,[5],0.82
same,inhibition of aggregation,[6],9.52%
same,glutamate uptake change,[7],10.1%
same,inclusion score,[8],0
same,aggregation suppression score,[9],0.363
same,survival,[10],14.3 (inactive)
same,parasite load remaining,[11],104% (inactive) and 84.9% (inactive) and 79.4% (inactive)
same,viability,[11],73.9% and 86% and 80%
same,inhibition,[12],-12.1% (inactive)
same,red/green cell ratio (normalised),[13],0.9 (inactive) and 1.54 (inactive)
same,normalised cell number,[13]; [19],1.16 and 0.93
same,normalised cell number,[13]; [20],1.04 and 1.43
same,activity remaining,[14],117% (inactive)
same,fold change,"[15]; stronger effect = lower value, cell number ratio, induced over uninduced",0.926 (inactive)
same,fold change,[15]; [21],2.73
same,cell count,[15]; [22],9350
same,cell count,[15]; [23],10100
same,z-score,[18]; [24],-3.64 (inactive)
same,z-score,[18]; [25],-1.98
same,remaining NAD,[16],10 nM (inactive)
same,luciferase signal,[17],60 AU (inactive)
COc1cc(OC)c(OC)cc1C=O,parasite load remaining,[11],70.8% (inactive)
same,viability,[11],91.7%
same,inhibition,[12],-2.13% (inactive)
same,red/green cell ratio (normalised),[13],1.04 (inactive)
same,normalised cell number,[13]; [19],1.13
same,normalised cell number,[13]; [20],1.18
same,activity remaining,[14],109% (inactive)
same,fold change,[15]; stronger effect = lower value,0.932 (inactive)
same,fold change,[15]; [21],0.878
same,cell count,[15]; [22],9380
same,cell count,[15]; [23],10100
same,z-score,[18]; [24],-0.272 (inactive)
same,z-score,[18]; [25],0.673
same,luciferase signal,[17],156 AU (inactive)
O=C1C=CC(=O)c2c(O)cccc21,inhibition,[2],-40.3%
same,score,[3],0.54
same,rescue above control,[4],2.83
same,cytochrome c release ratio,[5],0.82
same,inhibition of aggregation,[6],100%
same,glutamate uptake change,[7],42.9%
same,aggregation suppression score,[9],0.876
same,inhibition,[12],-2.17% (inactive)
same,red/green cell ratio (normalised),[13],0.98 (inactive)
same,normalised cell number,[13]; [19],1.05
same,normalised cell number,[13]; [20],1.03
same,activity remaining,[14],127% (inactive)
same,fold change,[15]; stronger effect = lower value,0.989 (inactive)
same,fold change,[15]; [21],0.796
same,cell count,[15]; [22],2420
same,cell count,[15]; [23],2440
same,luciferase signal,[17],52 AU (inactive)
C=CCC1(C(C)CCC)C(=O)N=C(S)NC1=O (stereo not given),inhibition,[2],1.58%
same,score,[3],1.49
same,rescue above control,[4],6.87
same,cytochrome c release ratio,[5],0.94
same,inhibition of aggregation,[6],42.9%
same,glutamate uptake change,[7],8.72%
same,inclusion score,[8],2
same,aggregation suppression score,[9],1.19
same,parasite load remaining,[11],21.5% (inactive)
same,viability,[11],101%
same,inhibition,[12],2.84% (inactive)
same,red/green cell ratio (normalised),[13],1.3 (inactive)
same,normalised cell number,[13]; [19],0.79
same,normalised cell number,[13]; [20],1.03
same,activity remaining,[14],110% (inactive)
same,fold change,[15]; stronger effect = lower value,0.918 (inactive)
same,fold change,[15]; [21],2.58
same,cell count,[15]; [22],11400
same,cell count,[15]; [23],12400
same,remaining NAD,[16],10 nM (inactive)
same,luciferase signal,[17],84 AU (inactive)
O=[N+]([O-])c1ccc(O)c([N+](=O)[O-])c1,inhibition,[12],-2.82% (inactive)
same,red/green cell ratio (normalised),[13],0.86 (inactive)
same,normalised cell number,[13]; [19],1.08
same,normalised cell number,[13]; [20],0.93
same,activity remaining,[14],110% (inactive)
same,luciferase signal,[17],44 AU (inactive)
NCC(=O)c1ccccc1,inhibition,[12],-6.79% (inactive)
same,red/green cell ratio (normalised),[13],0.98 (inactive)
same,normalised cell number,[13]; [19],1.03
same,normalised cell number,[13]; [20],1.02
same,activity remaining,[14],114% (inactive)
same,luciferase signal,[17],56 AU (inactive)
COC(=O)[C@]1(C)CC[C@]2(C)CC[C@]3(C)C4=CC=C5C(=CC(=O)C(O)=C5C)[C@]4(C)CC[C@@]3(C)[C@@H]2C1,inhibition,[12],9.49% (inactive)
same,red/green cell ratio (normalised),[13],0.14 (inactive)
same,normalised cell number,[13]; [19],0.01
same,normalised cell number,[13]; [20],0
same,activity remaining,[14],87.2% (inactive)
same,luciferase signal,[17],152 AU (inactive)
CC(C)(C#N)O[C@@H]1O[C@H](CO)[C@@H](O)[C@H](O)[C@H]1O,inhibition,[12],5.98% (inactive)
same,red/green cell ratio (normalised),[13],0.8 (inactive)
same,normalised cell number,[13]; [19],0.84
same,normalised cell number,[13]; [20],0.67
same,activity remaining,[14],94.3% (inactive)
same,luciferase signal,[17],92 AU (inactive)
COc1ccc(/C=C/c2cc(O)cc(O)c2)cc1,inhibition,[12],16.8% (inactive)
same,red/green cell ratio (normalised),[13],1.08 (inactive)
same,normalised cell number,[13]; [19],0.95
same,normalised cell number,[13]; [20],1.03
same,activity remaining,[14],103% (inactive)
same,luciferase signal,[17],176 AU (inactive)
CC(C)c1ccc2c(c1O)CC[C@H]1C3=C(CC[C@]21C)C(=O)OC3,inhibition,[12],-50.6% (inactive)
same,red/green cell ratio (normalised),[13],0.95 (inactive)
same,normalised cell number,[13]; [19],1.07
same,normalised cell number,[13]; [20],1.02
same,activity remaining,[14],90.4% (inactive)
same,luciferase signal,[17],64 AU (inactive)
N#Cc1c(Cl)c(Cl)c(Cl)c(C#N)c1Cl,inhibition,[12],-66.6% (inactive)
same,red/green cell ratio (normalised),[13],0.93 (inactive)
same,normalised cell number,[13]; [19],0.04
same,normalised cell number,[13]; [20],0.04
same,activity remaining,[14],108% (inactive)
same,luciferase signal,[17],604 AU (active)
CC(=O)C1CCC2C3CCC4C[C@H](O)CCC4(C)C3C[C@H](O)C12C (stereo not given in full),inhibition,[12],-3.34% (inactive)
same,red/green cell ratio (normalised),[13],1.12 (inactive)
same,normalised cell number,[13]; [19],0.99
same,normalised cell number,[13]; [20],1.11
same,activity remaining,[14],112% (inactive)
same,luciferase signal,[17],32 AU (inactive)
NC(=O)c1ccc(N)nc1,inhibition,[12],1.26% (inactive)
same,red/green cell ratio (normalised),[13],0.93 (inactive)
same,normalised cell number,[13]; [19],1.22
same,normalised cell number,[13]; [20],1.14
same,activity remaining,[14],120% (inactive)
same,luciferase signal,[17],24 AU (inactive)
CC1=CCCC2C1(C)CCC(C)C2(C)CC/C(C)=C/C[n+]1cn(C)c2c(N)ncnc21 (stereo not given),inhibition,[12],12% (inactive)
same,red/green cell ratio (normalised),[13],0.92 (inactive)
same,normalised cell number,[13]; [19],0.97
same,normalised cell number,[13]; [20],0.89
same,activity remaining,[14],115% (inactive)
same,luciferase signal,[17],64 AU (inactive)
CC[C@@]1(O)C[C@H](O)c2c(cc3c(c2O)C(=O)c2c(O)ccc(O)c2C3=O)[C@H]1C(=O)OC,inhibition,[12],10.8% (inactive)
same,red/green cell ratio (normalised),[13],0.85 (inactive)
same,normalised cell number,[13]; [19],0.96
same,normalised cell number,[13]; [20],0.82
same,activity remaining,[14],112% (inactive)
same,luciferase signal,[17],52 AU (inactive)
